Test results as given in publication PMC4336329 (PLoS ONE, 2015).
About 14,000 (4.5%) of roughly 310,000 compounds showed an effect of 50% or more. Effects have a minus sign here. The list comes from a sample in which strong results are over-represented; it also holds similar structures and randomly drawn compounds.

Molecular target: human ether-à-go-go-related gene (hERG) potassium channel (human, UniProt Q12809)
Assay: primary screen, population patch clamp on CHO cells stably expressing hERG; higher = less effect of the substance
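Also: peak tail current of the secondary pulse compared with the same well before compound.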

Chain of human ether-à-go-go-related gene (hERG) potassium channel (Q12809 whole entry, looked up): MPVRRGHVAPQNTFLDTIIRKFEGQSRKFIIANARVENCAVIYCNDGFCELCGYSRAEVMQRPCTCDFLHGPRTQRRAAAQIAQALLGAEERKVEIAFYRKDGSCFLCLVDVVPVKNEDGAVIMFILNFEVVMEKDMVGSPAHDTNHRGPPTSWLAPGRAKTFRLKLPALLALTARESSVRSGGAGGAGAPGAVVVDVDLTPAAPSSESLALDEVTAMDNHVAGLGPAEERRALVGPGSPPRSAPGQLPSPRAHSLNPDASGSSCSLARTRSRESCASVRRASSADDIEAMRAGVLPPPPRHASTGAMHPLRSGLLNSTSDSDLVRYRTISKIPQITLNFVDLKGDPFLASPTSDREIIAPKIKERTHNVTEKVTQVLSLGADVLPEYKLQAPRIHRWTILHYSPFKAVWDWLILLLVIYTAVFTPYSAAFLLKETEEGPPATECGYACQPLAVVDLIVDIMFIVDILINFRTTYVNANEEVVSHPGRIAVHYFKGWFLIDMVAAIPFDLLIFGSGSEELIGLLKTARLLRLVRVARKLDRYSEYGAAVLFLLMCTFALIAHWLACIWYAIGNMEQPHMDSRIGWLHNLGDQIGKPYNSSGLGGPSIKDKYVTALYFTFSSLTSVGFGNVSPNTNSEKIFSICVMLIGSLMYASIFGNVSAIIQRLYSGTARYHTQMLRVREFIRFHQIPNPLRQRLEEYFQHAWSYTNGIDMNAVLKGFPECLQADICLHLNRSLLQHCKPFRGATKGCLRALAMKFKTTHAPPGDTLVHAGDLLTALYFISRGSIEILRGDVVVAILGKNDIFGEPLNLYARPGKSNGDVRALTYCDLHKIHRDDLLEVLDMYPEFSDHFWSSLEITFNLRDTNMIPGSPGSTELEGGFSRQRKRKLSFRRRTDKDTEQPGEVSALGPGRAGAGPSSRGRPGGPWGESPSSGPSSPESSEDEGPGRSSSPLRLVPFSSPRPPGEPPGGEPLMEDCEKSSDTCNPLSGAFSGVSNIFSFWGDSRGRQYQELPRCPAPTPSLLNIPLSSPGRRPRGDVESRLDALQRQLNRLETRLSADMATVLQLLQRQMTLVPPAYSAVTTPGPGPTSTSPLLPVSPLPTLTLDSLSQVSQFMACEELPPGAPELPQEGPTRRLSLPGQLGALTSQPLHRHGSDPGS

Compound | hERG current change (%, negative = inhibition) at 10uM [%]
CCOC(=O)N1CCN(CCC(=O)Nc2ccc(Br)cc2)CC1 | -33.2
Cc1ccc(NC(=O)COc2ccc(Br)cc2C)cc1 | 0.803
N#Cc1nc(-c2ccccc2Cl)oc1N1CCOCC1 | -4.51
Cc1ccc(CNC(=O)Nc2ccccc2)n1C | 12.3
CCc1cccc(NS(=O)(=O)c2c(C)nc3scc(C)n3c2=O)c1 | 9.84
Cc1ccc(C(=O)OCc2cn(-c3ccccc3)nn2)cc1 | -7.92
CCN(CC)CCNC(=O)c1ccc(NC(=O)Cc2ccsc2)cc1 | 15.6
CC(C)N1CCC(N2CCN(Cc3ccc(-c4ccccc4Cl)o3)CC2CCO)CC1 (centres unmarked) | -66.6
COC(=O)CCSc1cc([N+](=O)[O-])cc2c1c(C1OCCS1)nn2-c1ccccc1 (centres unmarked) | 3.61
Cc1cc(C(=O)N2CCC(Cc3ccccc3)CC2)ccc1[N+](=O)[O-] | -38.5
O=C(N/N=C/c1ccco1)c1ccc(NC(=O)C2CC2)cc1 | 18.2
O=C(CCn1cccn1)Nc1ccc(-c2ccno2)cc1 | 14.4
Cc1csc(NC(=O)CSc2nnc(-c3ccoc3C)n2Cc2ccco2)n1 | -82
S=C1NCN(CCc2ccccc2)CN1Cc1ccccc1 | 14.8
COC(=O)c1ccc(C(c2c(N)n(CC(C)C)c(=O)[nH]c2=O)N2CCN(c3ccccc3)CC2)cc1 (centres unmarked) | -8.97
O=C(CSc1nc2ccccc2c(=O)[nH]1)N1CCN(c2ccccc2)CC1 | 14.1
Cc1ccc(/C=N\NC(=O)Cc2noc3ccccc23)cc1 | 15.6
CN(C)C(CNC(C(=O)Nc1ccc([N+](=O)[O-])cc1Br)c1ccccc1)c1ccccc1 (centres unmarked) | -66.5
Cc1cccc(CCNCc2cc3ccc(C)cc3[nH]c2=O)c1 | -77.3
CC(=O)Nc1ccc(CN2CCN(CC(C)C)C(CCO)C2)cc1 (centres unmarked) | 2.2

Compound | hERG current change (%, negative = inhibition) at 10uM [%]
Cc1ccc(S(=O)(=O)C2(C(=O)NCc3ccccc3Cl)CC2)cc1 | -15.2
CN(Cc1c(F)cccc1Cl)C(=O)c1cccc(S(=O)(=O)NCc2ccccc2)c1 | -28
O=C(c1ccco1)N1CCN(CCOc2ccccc2)CC1 | 0.652
COC(=O)c1c(C(=O)OC)n(CCCN)c2ccc(C)cc12.Cl | -77
CN(C)CCN(C(=O)c1ccc(C(=O)c2ccccc2)cc1)c1nc2cc3c(cc2s1)OCO3.Cl | 3.43
CCOC(=O)C1CCN(S(=O)(=O)c2ccc(C(=O)OC)cc2)CC1 | -1.7
COc1cc(Cl)c(C)cc1NC(=O)c1ccccc1NC(=O)CN1CCOCC1 | -58.7
CC(C)(C)n1nnnc1C(c1ccc(F)cc1)N1CCN(Cc2ccc3c(c2)OCO3)CC1 (centres unmarked) | -37.8
CCOc1ccc2nc(N3CCC(C(=O)Nc4nnc(CC)s4)CC3)sc2c1 | 11.9
CCCn1nc(C(=O)NNC(=O)CCCOc2ccc(OC)cc2)c2ccccc2c1=O | -8.53
CCOc1cccc2sc(N(CCN(C)C)C(=O)CCS(=O)(=O)c3ccccc3)nc12.Cl | -23.5
O=C(NCCCn1ccnc1)c1ccco1 | -4.47
CCS(=O)(=O)NCC(c1cccnc1)N1CCN(c2ccc(F)cc2)CC1 (centres unmarked) | -7.91
Cc1onc(-c2ccccc2)c1C(=O)OCCOc1ccc([N+](=O)[O-])cc1[N+](=O)[O-] | -17.9
CCN(CC)S(=O)(=O)c1ccc(Cl)c(C(=O)Oc2cccnc2)c1 | -36.8
C=C(C)C(C)(C#CCN1CCCC1)OC(C)=O (centres unmarked) | -6.48
CC(=O)N1CCN(c2ccc(NC(=O)c3cccc(Cl)c3)cc2)CC1 | -7.02
Cl.O=C(CN1CCCC1)Nc1cccc(Cl)c1 | -3.66
Cc1ccccc1-n1cc(CNCc2c(C(=O)N(C)C)nc3ccc(Cl)cn23)cn1 | -7.4
O=C(c1cccc(F)c1)N1CCN(S(=O)(=O)c2ccccc2)CC1 | 0.349

Compound | hERG current change (%, negative = inhibition) at 10uM [%]
O=C(c1ccc(F)cc1)C1CCN(Cc2cn[nH]c2-c2ccc(F)cc2)CC1 | -75.2
Cn1c(CN2CCN(C(=O)COc3ccccc3)CC2)nc2cc([N+](=O)[O-])ccc21 | -55.2
COc1ccc(C2C3=C(CC(C)(C)CC3=O)Nc3c2c(=O)[nH]c(=O)n3Cc2ccccc2)cc1 (centres unmarked) | 8.57
N=c1c2ccccc2nc2n1CCCCCCCCCCC2 | -62
CCCCCOc1ccc(Br)cc1/C(C)=N/NC1=NCCN1 | -70.1
c1ccc(-c2nnc(C(c3ccccc3)c3ccccc3)o2)cc1 | 6.86
COc1ccc(-n2nc(C(=O)NCC(=O)NCCCN3CCN(C)CC3)c3ccccc3c2=O)cc1OC | 18.9
Cl.O=C(O)CCCCCNc1nc(-c2ccccc2)nc2ccccc12 | 3.35
CSCCCN1CCCC(CO)(Cc2ccc(F)cc2)C1 (centres unmarked) | -30.1
CCOC(=O)C1CCN(Cc2nnnn2CCc2ccccc2)CC1 | -4.94
CC(=O)N1CCC(=O)N(C(C)C)c2ccccc21 | 3.9
O=C(NC1CCCCC1)C(c1ccco1)N(Cc1cccnc1)C(=O)C1COc2ccccc2O1 (centres unmarked) | -18.8
CCN1CCN(C(=O)c2ccc3nc(-c4ccccc4)c(-c4ccccc4)nc3c2)CC1 | -17.4
O=C(CCNC(=O)c1ccc(Cl)cc1)Nc1cccc(S(=O)(=O)N2CCCCC2)c1 | -46
Cc1ccc(N2C(=O)CC(N3CCc4ccccc43)C2=O)cc1Cl (centres unmarked) | 15.6
O=C(c1ccc(Cl)cc1)N1CCN(c2cccc3[nH]ccc23)CC1 | 3.68
CC(Sc1ccc([N+](=O)[O-])cn1)C(=O)Nc1nccs1 (centres unmarked) | -5.58
COc1ccc(OCc2nnc(SCC(=O)NCc3ccco3)o2)cc1 | -14.4
Cc1ccc(CSCc2nnc(SCC(=O)N3CCN(c4ccccc4)CC3)n2C)cc1 | -54
